# GDH-TPI counter-1: GDH-TPI coupled enzyme inhibition counter-screen | GDH-TPI coupled enzyme counterscreen, NADH absorbance | AID 588335 | inhibition, % at 4.8 µM | hit rate 1.2% among 360,000; in the data active = inhibition above about 30%
# FadD28 FP inh: blocks FadD28 binding to the bisubstrate probe. hit rate 0.22% among 360,000. AID 588549. fluorescence polarization. inhibition, % at 12.5 µM; in the data active = inhibition above about 8.5%, passing the limit was not always enough
# SARS 3CLpro inh: SARS-CoV 3CLpro protease inhibition | inhibition, % at 6 µM | P0C6X7 | recombinant SARS-CoV 3CLpro, quenched FRET peptide cleavage | hit rate 0.14% among 290,000; in the data active = inhibition above about 12%
# Mtb BioA inh: BioA (M. tuberculosis) enzyme inhibition; hit rate 0.096% among 360,000; purified M. tuberculosis BioA enzyme, plate reader; inhibition, % at 9.99 µM; in the data active = inhibition above about 40%
# Mtb FBA inh: inhibitors of M. tuberculosis fructose-bisphosphate aldolase; purified M. tuberculosis FBA, fluorescence read-out; hit rate 2.3% among 360,000; inhibition, % at 1 µM; P9WQA3
# Target sequence (P9WQA3 whole entry, looked up): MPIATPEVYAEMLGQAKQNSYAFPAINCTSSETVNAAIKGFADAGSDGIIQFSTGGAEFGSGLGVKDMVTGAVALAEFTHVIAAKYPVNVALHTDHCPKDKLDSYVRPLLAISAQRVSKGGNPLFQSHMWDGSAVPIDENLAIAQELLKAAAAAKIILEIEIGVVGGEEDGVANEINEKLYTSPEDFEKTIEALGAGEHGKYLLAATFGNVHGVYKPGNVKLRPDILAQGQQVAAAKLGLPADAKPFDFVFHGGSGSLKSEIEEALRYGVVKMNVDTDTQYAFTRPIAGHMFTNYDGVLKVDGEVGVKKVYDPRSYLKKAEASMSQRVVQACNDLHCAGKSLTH
# Mtb FBA confirm: Mtb FBA inhibition, confirmed; shares compounds with Mtb FBA inh; purified M. tuberculosis FBA, fluorescence read-out; inhibition, % at 1 µM; hit rate 78% among 5,600; AID 651616
# GDH-TPI counter-2: counter-screen for M. tuberculosis FBA inhibitors: GDH-TPI coupled enzyme inhibition; shares compounds with Mtb FBA inh; GDH-TPI coupled enzyme counterscreen, fluorescence; inhibition, % at 1 µM; hit rate 81% among 5,600; AID 652141; in the data active = inhibition above about 10%
# GDH-TPI DR: GDH-TPI dose response counter-screen for Mtb FBA; shares compounds with Mtb FBA inh; hit rate 79% among 170; GDH-TPI coupled enzyme assay, fluorescence, artifact counterscreen; IC50, µM; call rule not given here
# Numbers stand for hits; 0 = inactive; - = no result given; + = active, no number. Only some compounds are listed: those with a hit (about 3.1% of all), similar ones and a draw of the others. Rule as the data show it, unless noted: active = inhibition above about 27%; inactive = the rest.
SMILES,GDH-TPI counter-1,FadD28 FP inh,SARS 3CLpro inh,Mtb BioA inh,Mtb FBA inh,Mtb FBA confirm,GDH-TPI counter-2,others
O=C(CN1C(=O)C2C3C=CC(C3)C2C1=O)Nc1ccc2nccnc2c1 (configuration not stated),0,0,0,0,26.9,+,+,
COc1ccc(-c2cc(=Nc3ccc(C)cc3)c3ccccc3o2)cc1,0,0,0,0,29,108,77,
O=C(Nc1ccccn1)c1ccc(Br)c(S(=O)(=O)N2CCCCC2)c1,0,0,0,0,51.3,+,+,
CNC(=O)N(O)C1N(/N=C/c2ccccc2OC)C(=S)SC1(C)C (configuration not stated),0,0,0,0,0,-,-,
C[C@H](CO)N1C[C@H](C)[C@H](CN(C)S(=O)(=O)c2ccccc2)Oc2ccc(N(C)C)cc2CC1=O,-,-,-,0,-,-,-,
Cc1noc(C)c1NC(=O)Nc1ccc2c(c1)CC(=O)N([C@H](C)CO)C[C@@H](C)[C@H](CN(C)C(=O)Nc1c(C)noc1C)O2,-,-,-,0,-,-,-,
CCN(CC)CCN1C(=O)c2ccccc2NC1c1ccc(C)cc1 (configuration not stated),0,0,0,0,78.8,63.3,38.5,
COc1c2ccc(C(=O)NCCCCc3ccccc3)cc2nn1C,0,0,0,0,0,-,-,
CNC[C@H]1OCCCC[C@@H](C)Oc2ccc(NS(=O)(=O)c3ccc(C)cc3)cc2C(=O)N([C@H](C)CO)C[C@H]1C,-,-,-,0,-,-,-,
Cc1cc2c(cc1S(=O)(=O)NC1CCCCC1C)OCC(=O)N2 (configuration not stated),0,0,0,0,0,-,-,
CO[C@@H]1CN(C)C(=O)c2ccc(NS(C)(=O)=O)cc2OC[C@@H](C)N(Cc2ccccc2)C[C@@H]1C,-,-,-,0,-,-,-,
CC(C)c1ccc(C(=O)Nc2ccc(CN3CCOCC3)cc2)cc1,0,0,0,0,69.0,195.6,191.3,
CC(=O)C(C)Oc1ccc2c3c(c(=O)oc2c1)CCCC3 (configuration not stated),0,0,0,0,40,+,146,
COc1ccccc1CN(C)C[C@@H]1OCc2cnnn2CCCC(=O)N([C@H](C)CO)C[C@@H]1C,-,-,-,0,-,-,-,
Cc1c(OC(C)C(=O)NCCCN2CCOCC2)ccc2c1oc(=O)c1ccccc12 (configuration not stated),0,0,0,0,74.3,0,0,
CSCCC(NC(=O)COc1cccc2ccccc12)C(=O)O (configuration not stated),0,0,0,0,0,-,-,
O=C(/C=C/c1cccc(F)c1)Nc1ccc(S(=O)(=O)Nc2ncccn2)cc1,0,0,0,0,92.8,29.3,0,GDH-TPI DR=0
CC(C)N(Cc1c(O)ccc2c(=O)c(-c3ccc(Cl)cc3)coc12)C(C)C,0,0,0,0,0,-,-,
COc1ccc(-c2cc(C(=O)N3CCN(c4ccccc4)CC3)c3ccccc3n2)cc1,0,0,0,-,30,0,0,
CC(C)NC(=O)N(C)C[C@H]1Oc2ccc(NS(=O)(=O)c3cn(C)cn3)cc2C(=O)N([C@H](C)CO)C[C@H]1C,-,-,-,0,-,-,-,
CO[C@@H]1CN(C)C(=O)c2cc(NC(=O)C3CCC3)ccc2OC[C@@H](C)N(Cc2ccncc2)C[C@@H]1C,-,-,-,0,-,-,-,
CCC(=O)Nc1ccc2c(c1)C(=O)N(C)C[C@@H](OC)[C@@H](C)CN(CCc1ccccc1)[C@H](C)CO2,-,-,-,0,-,-,-,
Cc1cc(C(=O)Nc2cccc3c2O[C@H](CN(C)C(=O)Nc2ccc(F)cc2)[C@H](C)CN([C@H](C)CO)C3=O)n(C)n1,-,-,-,0,-,-,-,
CCCn1nc2cc(C(=O)NCCc3cccs3)ccc2c1OCC,0,0,0,0,54.7,0,0,
N#Cc1ccc(CCc2ccccc2)[nH]c1=O,0,0,-,0,31.3,0,0,
COc1ccc(S(=O)(=O)Oc2cccc(/C=N/N=C3/NC(=O)C(CC(=O)O)S3)c2)cc1 (configuration not stated),0,0,0,-,0,-,-,
CCCNC(=O)C[C@H]1CC[C@@H]2[C@H](COC[C@@H](O)CN2C(=O)c2cccnc2)O1,-,-,-,0,-,-,-,
C[C@@H]1CN([C@H](C)CO)C(=O)c2cc(-c3ccc(C#N)cc3)cnc2O[C@H]1CN(C)Cc1ccccn1,-,-,-,0,-,-,-,
CN1C(=S)SC(N(O)C(=O)Nc2cccc3ccccc23)C1(C)C (configuration not stated),0,0,0,0,44,35,25,
CCOC(=O)c1cn(Cc2ccc(Cl)cc2Cl)c2cc(C)nn2c1=O,0,0,0,0,29.1,72.2,58.8,

# Source: PubChem
